In PubChem BioAssay (NCATS):
Results filed as inconclusive are left out. Active and inactive are the calls of the source. The call rests on the fitted dose curve; in most records, active means well fitted inhibition curve with a large enough effect; inconclusive means small, poorly fitted or top-dose-only effect; inactive means flat fitted curve, though single readings scatter.

Columns and labels:
Test in all cases: qHTS profiling for inhibitors of Plasmodium falciparum proliferation (AID 504749); further: nearly all actives have a fitted effect of over 60% in size
Conditions in all cases: P. falciparum in erythrocytes, SYBR Green DNA, 72 h; series mostly up to 28.7 µM
CP286 = tested on: CP286
Method in brief: (§1)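 Quantitative HTS: compounds pinned into medium, infected erythrocytes added (0.3% parasitemia, 2.5% hematocrit), 72 h culture at 37 C under 5% CO2. Saponin/Triton lysis with SYBR Green I, overnight RT, then fluorescence read.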

CP291 = tested on: CP291
Method in brief: as §1

CP297 = tested on: CP297
Method in brief: as §1

CP305 = tested on: CP305
Method in brief: as §1

CP315 = tested on: CP315
Method in brief: as §1

CP325 = tested on: CP325
Method in brief: as §1

CP329 = tested on: CP329
Method in brief: as §1

CP335 = tested on: CP335
Method in brief: as §1

DFO2036 = tested on: DFO2036
Method in brief: as §1

DIV14 = tested on: DIV14
Method in brief: as §1

DIV17 = tested on: DIV17
Method in brief: as §1

DIV30 = tested on: DIV30
Method in brief: as §1

Dd2 = tested on: Dd2
Method in brief: as §1

ECU = tested on: ECU
Method in brief: as §1

FAB9 = tested on: FAB9
Method in brief: as §1

GB4 = tested on: GB4
Method in brief: as §1

HB3 = tested on: HB3
Method in brief: as §1

ICS = tested on: ICS
Method in brief: as §1

JCK = tested on: JCK
Method in brief: as §1

N140 = tested on: N140
Method in brief: as §1

Measured: Potency
Potency means the concentration at half of the fitted maximal effect.

NCCCNCCSP(=O)(O)O
inactive: all assays above

CC(=O)[C@@]1(O)CC[C@H]2[C@@H]3CCC4=CC(=O)CC[C@]4(C)[C@H]3CC[C@@]21C
inactive: all assays above

Cc1nnc(SCC2=C(C(=O)O)N3C(=O)[C@@H](NC(=O)Cn4cnnn4)[C@H]3SC2)s1
inactive: all assays above

NC(Cc1ccc(Cl)cc1)C(=O)O (stereo not given)
inactive: all assays above

Cc1nc2c([nH]1)c(=O)n(C)c(=O)n2Cc1ccco1
inactive: all assays above

CCN(CC)CCNC(=O)c1ccc(NC(C)=O)cc1
inactive: all assays above

C[N+](C)(C)CCCCCCCCCC[N+](C)(C)C
active: CP286 4.47 µM | CP291 3.38 µM | CP297 4.78 µM | CP305 4.26 µM | CP315 4.26 µM | CP325 3.38 µM | CP329 3.38 µM | CP335 1.9 µM | DFO2036 4.47 µM | DIV14 1.07 µM | DIV17 1.69 µM | DIV30 4.26 µM | Dd2 3.16 µM | ECU 10 µM | FAB9 5.01 µM | GB4 3.01 µM | HB3 1.58 µM | ICS 2.24 µM | JCK 11.2 µM | N140 2.82 µM

CC(=O)OCC1=C(C(=O)O)N2C(=O)[C@@H](NC(=O)Cc3cccs3)[C@H]2SC1
inactive: all assays above

CCN1CCc2nc(N)oc2CC1
inactive: all assays above

CCCCCN(CCCCC)C(=O)C(CCC(=O)O)NC(=O)c1ccc(Cl)c(Cl)c1 (stereo not given)
inactive: all assays above

O=c1[nH]c(=O)n([C@H]2C[C@H](O)[C@@H](CO)O2)cc1Br
inactive: all assays above

NS(=O)(=O)c1cc2c(cc1Cl)NC(C1CC3C=CC1C3)NS2(=O)=O (stereo not given)
inactive: all assays above

CCN(Cc1ccncc1)C(=O)C(CO)c1ccccc1 (stereo not given)
inactive: all assays above
